Compounds with a hit are over-represented: about 21% of the library has one in this group of screens.
ELG1 repair inh = blocks ELG1-dependent DNA repair in HEK293T cells. HEK293T ELG1-luciferase reporter, luminescence, 16 h; DNA damage induced by 5-fluorouridine. Potency, µM (highest dose often 46.1 µM), actives largely listed as inhibitors. hit rate 2.3% among 330,000. AID 504467; further: nearly all actives have a fitted effect of over 55% in size
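Overnight (16 hr) co-exposure of 2,000 cells/well to 5-fluorouridine and compound at 37 °C preceded detection. Luciferase was quantified via ONE-Glo luminescence; loss of signal denotes inhibition.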
DT40 TDP1 CPT = growth inhibition of DT40 Tdp1-/-;hTDP1 cells with camptothecin (screen for TDP1 inhibitors) | chicken DT40 Tdp1-/-;hTDP1 cells + 20 nM CPT, ATP luminescence, 48 h | Potency, µM (series often up to 46.2 µM), actives largely listed as inhibitors | hit rate 12% among 420,000; further: nearly all actives have a fitted effect of over 55% in size
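Chicken DT40 Tdp1-/- cells stably complemented with human TDP1 were seeded at 400 cells/well in medium containing 20 nM camptothecin, exposed to pin-transferred compounds, and grown at 37 °C for at least 48 hr. Viability was read as ATP luminescence.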
RORgamma inh = ROR gamma (mouse) transcription inhibition | Potency, µM (highest dose often 53.6 µM), usual class: inhibitors | P51450 | Drosophila S2 Gal4-RORgamma UAS-luciferase reporter, 20 h | hit rate 5.4% among 310,000; further: nearly all actives have a fitted effect of over 60% in size
Target sequence (P51450 whole entry, looked up, the tested form may be a part): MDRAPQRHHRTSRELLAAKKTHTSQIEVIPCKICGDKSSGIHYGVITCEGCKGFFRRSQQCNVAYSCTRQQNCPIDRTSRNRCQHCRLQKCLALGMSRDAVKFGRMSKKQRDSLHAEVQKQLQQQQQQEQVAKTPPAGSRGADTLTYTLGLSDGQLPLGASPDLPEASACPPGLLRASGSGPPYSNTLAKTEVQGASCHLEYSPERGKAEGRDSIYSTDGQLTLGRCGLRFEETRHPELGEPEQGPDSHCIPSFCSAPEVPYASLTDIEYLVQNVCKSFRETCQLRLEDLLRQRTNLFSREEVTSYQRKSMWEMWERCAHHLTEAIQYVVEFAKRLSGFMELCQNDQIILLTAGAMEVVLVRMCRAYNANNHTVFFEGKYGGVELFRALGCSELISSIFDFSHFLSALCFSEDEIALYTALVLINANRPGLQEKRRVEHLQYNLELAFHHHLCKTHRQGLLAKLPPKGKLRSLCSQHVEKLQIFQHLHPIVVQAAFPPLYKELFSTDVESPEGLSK
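Schneider cells (Drosophila), stable Gal4 DBD–ROR gamma + UAS-luc; 1 hr cmpd preincubation; Cu2+ induction 700 uM final; 20 hr ambient; luminescence.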
TDP1 cell noCPT = qHTS for Inhibitors of human tyrosyl-DNA phosphodiesterase 1 (TDP1): qHTS in cells in absence of CPT; DT40 Tdp1-/- hTDP1 cells, no CPT, ATP luminescence, 48 h; Potency, µM (top dose mostly 46.2 µM), actives largely listed as inhibitors; hit rate 15% among 420,000; AID 686978, 2013; further: nearly all actives have a fitted effect of over 55% in size
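Luminescent ATP content (CellTiter-Glo) served as the growth readout. Knockout chicken DT40 cells expressing human TDP1 were exposed to compounds without camptothecin for a minimum 48 hr at 37 °C.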
VP16 counter = inhibits Gal4-VP16 luciferase reporter, ROR gamma counter-screen. hit rate 3.5% among 310,000. Potency, µM (top dose mostly 53.6 µM), hits mostly inhibitors. Drosophila S2 Gal4-VP16 UAS-luciferase, luminescence, 20 h;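 further: Gal4-VP16 expression switched on by copper sulfate through the metallothionein promoter; nearly all actives have a fitted effect of over 50% in size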
IL1B secr inh = inhibitors of inflammasome signaling (IL-1 beta secretion) | hit rate 4.7% among 360,000 | AID 743279 | THP-1 LPS/ATP IL-1B secretion, AlphaLISA, 16 h; stronger effect = lower value | activity change, % at 57.5 µM; in the data active means activity change below about -50%; inconclusive means mostly about -30% to -49%
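Secreted IL-1B measured by AlphaLISA bead assay after 16 h compound exposure of THP-1 cells; compounds (final up to 57.5 uM) added 1 h before LPS (250 ng/mL) and ATP (1.25 mM) stimulation; lower signal means less secretion.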
A number is an active result; . = inactive; ? = inconclusive; / = no result shown; [ ] = remark or other dose. Unless noted, the call rests on the fitted dose curve; in most records, active means well fitted curve in the direction sought with a large enough effect; inconclusive means small, poorly fitted or top-dose-only effect, or another doubt; inactive means no such curve, though single readings can be large; an effect the other way counts as inactive or inconclusive.

SMILES | ELG1 repair inh | DT40 TDP1 CPT | RORgamma inh | TDP1 cell noCPT | VP16 counter | IL1B secr inh
O=C(Nc1ccc2c(c1)OCO2)c1cccc2c1C(=O)N(C1CCCCC1)C2 | . | . | . | . | . | .
Cc1nc2cc(-c3cccc(F)c3)nn2c(C)c1CCC(=O)NCCc1ccccc1 | / | 25.9µM | / | ? | / | /
Cc1ccc(C)n1-c1ccc(-c2nnc3n2CCCCC3)s1 | . | ? | .[10 µM] | . | . | .
COCCn1c(=NC(=O)c2ccc(S(=O)(=O)N3CCOCC3)cc2)sc2cc(S(N)(=O)=O)ccc21 | ? | ? | . | ? | . | .
CC(C)c1ccc2[nH]c3c(c2c1)CCC/C3=N\NC(=O)c1ccncc1 | 18.3µM | 23.1µM | 0.891µM | 18.4µM | 5.01µM | -52.5
O=C(NCc1ccc(C(F)(F)F)cc1)C1CC(c2ccc(C(F)(F)F)cc2)=NO1 (stereo not drawn) | / | 23µM | / | 13µM | / | .
Cc1cccc(CN2C(=O)c3ccccc3Sc3ccc(C(=O)NCCN4CCOCC4)cc32)c1 | . | . | . | ? | . | -68
CCOc1ncnc2c1oc1nc(CC(C)C)c3c(c12)CC(C)(C)OC3 | . | ? | . | . | . | .
CC(C)(C)C(=O)NC(Nc1cccc2cccnc12)C(Cl)(Cl)Cl (stereo not drawn) | . | ? | . | 16µM | ? | .
C[C@@H](O)[C@H]1C(=O)N2C(C(=O)O)=C(S[C@@H]3CN[C@H](C(=O)N(C)C)C3)[C@H](C)[C@H]12 | / | . | . | . | . | /
CC1CN(c2nc(-c3ccccc3)nc3ccccc23)CC(C)O1 (stereo not drawn) | 13µM | ? | . | ? | . | .
Cc1cnc(NC(=O)C2CC(=O)N(c3ccc4c(c3)OCCO4)C2)s1 (stereo not drawn) | ? | . | / | . | / | -57.2
C=CCNC(=O)NC(=O)COC(=O)/C(C#N)=C/c1ccc(OC)cc1 | . | . | . | . | . | .
CC(C)C[C@H](NC(=O)[C@@H](N)Cc1ccccc1)C(=O)N[C@@H](Cc1ccccc1)C(=O)N[C@@H](CCC(N)=O)C(=O)N1CCC[C@H]1C(=O)N[C@@H](CCC(N)=O)C(=O)N[C@@H](CCCN=C(N)N)C(=O)N[C@@H](Cc1ccccc1)C(N)=O | / | / | . | / | . | /
CCOC(=O)c1scc(-c2ccccc2)c1S(=O)(=O)Nc1cc(Cl)c(OC)cc1OC | / | ? | / | 15µM | / | /
COc1ccc(-c2nn(-c3ccccc3)cc2C(=O)NC(=S)N2CCOCC2)cc1OC | 20.6µM | ? | / | ? | / | .
COc1ccccc1/C=C/C(=O)c1ccc(NC(C)=O)cc1 | ? | ? | ? | 15µM | ? | -107
CN1CCN(C(=O)c2cc3nc(-c4ccccc4)cc(-c4ccccc4)n3n2)CC1 | ? | . | . | ? | . | ?
C=C[C@@H]1c2cc(C)ccc2N(S(=O)(=O)c2ccc(C)cc2)[C@H](c2ccc(OC(C)=O)cc2)C1(C#N)C#N | . | 4.6µM | / | 5.8µM | / | .
CCCCOc1c(Br)cc(CNCCCN2CCOCC2)cc1OC | . | ? | . | 13µM | . | -66.0
O=c1c2ccccc2sc2c(CO)ccc(NCCN3CCCCC3)c12 | / | 0.411µM | / | 0.92µM | / | -101.3
COc1ccc(CCNC(=O)CCn2c(=O)c3ccccc3n(Cc3ccccc3)c2=O)cc1OC | / | ? | / | 18µM | / | /
COC(=O)[C@@]1(Cc2ccccc2)[C@H]2c3cc(C(=O)N(C)C)n(Cc4c(CO)[nH]cc(C)c4=O)c3C[C@H]2CN1C(=O)c1ccccc1 | / | / | . | / | . | /
CC1CCCCN1C(=S)NC(=O)c1cc(Br)ccc1Cl (stereo not drawn) | . | ? | / | ? | / | .
CCOC(=O)c1c(C)nc(C)c(C(=O)OCC)c1-c1ccc(O)c(OC)c1 | ? | ? | . | . | . | .
CC(C)OC(=O)n1c(=S)oc2ccccc21 | ? | ? | . | ? | ? | .
